Target: CBX8-directed TALE-omega K59E (synthetic construct, UniProt Q56830 SEQ:41-724, K59E)
Assay: one_hybrid; versus canonical CBX8 TALE
Details: tags: N-terminal FLAG-NLS, C-terminal RNAP omega; dsDNA, one strand shown

Sequence: TTCAGGAGGGCTTCGGC
- binding signal: 2 fold decrease

From patent US20240200044, “EVOLUTION OF TALENS” (President and Fellows of Harvard College, published 2024)
